Most compounds without a hit are left out; they make up all but 11% or so of the library.
JMJD2A Tudor: qHTS Assay for Inhibitors of JMJD2A-Tudor Domain. AlphaScreen JMJD2A-Tudor / H3K4me3 peptide binding. 4.4% of 390,000 active. AID 504339, 2011. Potency, µM (top dose mostly 114 µM), inactives show top-dose activity change, negative = inhibition, most hits filed as inhibitors. Lysine-specific demethylase 4A (Homo sapiens), O75164; further: potency means the concentration at half of the fitted maximal effect; on the % scale 0 is the no-effect control and ±100 the full control effect; nearly all actives have a fitted effect of over 50% in size
BAZ2B block: qHTS Assay for Inhibitors of BAZ2B. Bromodomain adjacent to zinc finger domain protein 2B (Homo sapiens), Q9UIF8. AlphaScreen BAZ2B-H3K14Ac peptide displacement. Potency, µM (highest dose often 114 µM), without a hit: at the highest dose activity change, negative = inhibition, actives largely listed as inhibitors. 4.4% of 360,000 active; further: potency means the concentration at half of the fitted maximal effect; on the % scale 0 is the no-effect control and ±100 the full control effect; nearly all actives have a fitted effect of over 60% in size
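BAZ2B (50 nM) with biotin-H3(5-23)K14Ac peptide (50 nM) in PBS pH 7.4, 0.01% Tween-20, preformed 30 min, then compound 30 min at room temperature; top concentration 110uM. AlphaScreen streptavidin donor/nickel chelate acceptor beads (10 ug/mL final), 20 min dark, signal read.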
G9a block: qHTS Assay for Inhibitors of Histone Lysine Methyltransferase G9a; Histone-lysine N-methyltransferase EHMT2 (Homo sapiens), Q96KQ7; G9a H3K9 monomethylation, AlphaScreen, 2 h; Potency, µM (doses to about 102 µM), inactives show top-dose activity, negative = inhibition, actives largely listed as inhibitors; 8.8% of 350,000 active; AID 504332, 2011; further: potency means the concentration at half of the fitted maximal effect; on the % scale 0 is the no-effect control and ±100 the full control effect; nearly all actives have a fitted effect of over 75% in size
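Step 1: enzyme (final 20 nM) with compound, 15 min RT. Step 2: substrate peptide 500 nM and SAM 20 uM, 2 h RT. Step 3: anti-H3K9me1 antibody and AlphaScreen beads, 10 min, then plate read.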
PI5P4Ka inh: qHTS for Inhibitors of phosphatidylinositol 5-phosphate 4-kinase (PI5P4K); Phosphatidylinositol 5-phosphate 4-kinase type-2 alpha (Homo sapiens), P48426; PI5P4Kalpha enzyme, ADP-Glo luminescence, 60 min; active compounds read low; max response, %; 1.2% of 330,000 active; AID 652105, 2013; active means max response of -50% or lower; inconclusive means between -30% and -50%; inactive means -30% or higher; further: value at the top dose of about 77 µM; on the % scale 0 is the no-effect control and ±100 the full control effect
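Human PI5P4Kalpha with substrate in 0.038 M HEPES pH 7.4, 0.28 mM EGTA, 0.1% CHAPS, 5% DMSO; reaction started with 5 microM ATP (final), 60 min at room temperature. ADP formed read by ADP-Glo luminescence.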
L3MBTL1 inh: qHTS Assay for the Inhibitors of L3MBTL1. AlphaScreen L3MBTL1–H3K9me1 peptide binding. Potency, µM (highest dose often 57.1 µM), for the others: top-dose activity, negative = inhibition, hits mostly inhibitors. AID 485360, 2010. 0.66% of 230,000 active; further: potency means the concentration at half of the fitted maximal effect; on the % scale 0 is the no-effect control and ±100 the full control effect; nearly all actives have a fitted effect of over 60% in size
Target sequence (Q9Y468 whole entry, looked up): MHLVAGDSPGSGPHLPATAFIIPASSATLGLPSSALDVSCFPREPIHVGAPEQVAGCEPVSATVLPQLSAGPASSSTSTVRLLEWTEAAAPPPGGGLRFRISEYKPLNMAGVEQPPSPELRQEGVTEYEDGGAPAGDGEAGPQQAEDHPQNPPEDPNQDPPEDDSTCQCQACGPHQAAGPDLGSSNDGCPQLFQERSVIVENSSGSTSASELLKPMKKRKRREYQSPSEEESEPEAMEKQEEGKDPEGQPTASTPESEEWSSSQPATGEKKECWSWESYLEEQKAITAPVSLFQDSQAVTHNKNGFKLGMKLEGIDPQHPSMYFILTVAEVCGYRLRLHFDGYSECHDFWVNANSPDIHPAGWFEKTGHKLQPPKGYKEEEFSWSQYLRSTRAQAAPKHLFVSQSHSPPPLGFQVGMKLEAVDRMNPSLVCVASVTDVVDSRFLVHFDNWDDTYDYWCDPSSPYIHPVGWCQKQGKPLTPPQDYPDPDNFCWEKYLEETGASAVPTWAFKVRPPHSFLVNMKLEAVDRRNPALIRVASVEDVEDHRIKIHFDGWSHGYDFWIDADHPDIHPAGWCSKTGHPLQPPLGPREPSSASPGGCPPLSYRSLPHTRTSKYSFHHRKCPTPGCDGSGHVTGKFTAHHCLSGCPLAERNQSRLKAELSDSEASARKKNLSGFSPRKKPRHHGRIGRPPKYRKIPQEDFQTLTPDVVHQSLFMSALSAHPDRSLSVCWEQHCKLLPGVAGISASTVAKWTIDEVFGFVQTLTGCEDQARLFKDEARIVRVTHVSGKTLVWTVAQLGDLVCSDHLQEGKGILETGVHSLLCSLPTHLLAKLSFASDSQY
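L3MBTL1 (50 nM) pre-complexed 30 min with biotinylated H3(1-15)K9me1 peptide (75 nM), then compounds added for 30 min at room temperature; AlphaScreen streptavidin donor/nickel chelate acceptor beads (10 ug/mL final) read after 30 min dark incubation.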
HP1b chromo inh: HTS for Inhibitors of HP1-beta Chromodomain Interactions with Methylated Histone Tails; Chromobox protein homolog 1 (Homo sapiens), P83916; AlphaScreen HP1-beta / biotin-H3K9me3 peptide binding; Potency, µM (highest dose often 114 µM), for the others: top-dose activity change, negative = inhibition, hits mostly inhibitors; 0.56% of 390,000 active; further: potency means the concentration at half of the fitted maximal effect; nearly all actives have a fitted effect of over 70% in size
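HP1-beta protein (50 nM final) preincubated 30 min at room temperature with biotinylated H3(1-18)K9me3 peptide (50 nM) in PBS pH 7.4, 0.01% Tween-20, then compound added for 30 min. AlphaScreen streptavidin donor/nickel chelate acceptor beads (10 ug/mL final), 30 min dark, luminescence read.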
Numbers without * were called inactive; u = inconclusive; x = not tested or not shown; [ ] = remark or other dose. Unless noted, the call rests on the fitted dose curve; in most records, active means well fitted inhibition curve with a large enough effect; inconclusive means small, poorly fitted or top-dose-only effect; inactive means no such curve, though single readings can be large or run the other way.

SMILES	JMJD2A Tudor	BAZ2B block	G9a block	PI5P4Ka inh	L3MBTL1 inh	HP1b chromo inh
Cc1ccc(Cl)cc1NC(=O)Nc1cn(CC(C)C)c(=O)c2ccccc12	9.6%	-2.5%	u	x	x	24.4%
CCOc1ccccc1NC(=O)CSc1nc2c(c(=O)[nH]1)CCC2	-13.9%	-18.7%	-4.0%[59 µM]	x	x	22.4%
COC(=O)C1=C(C)N(CCCC(=O)O)C(=O)NC1c1ccccc1Cl (centres undefined)	4.1%	x	x	-82.0*	x	46.4%
Cc1ccc(C)c(S(=O)(=O)N/N=C/c2ccc(F)cc2)c1	-22.5%	-3.7%	11.2µM*	-0.1	-2.1%	27.0%
Cc1ccc(-c2nn3c(C)nnc3s2)cc1NC(=O)c1ccc(-c2ccc(Cl)cc2Cl)o1	63.1µM*	u	-20.8%[59 µM]	x	7.2%	19.6%
O=C(NCc1cccc(Cl)c1)c1cccn1-c1nnc(N2CCCC2)s1	-20.5%	-8.6%	-9.4%[59 µM]	x	x	13.9%
O=C(Nc1ccc(N2CCCC2)cc1)C(c1ccccc1)c1ccccc1	u	u	31.6µM*	-0.9	x	-12.9%
CN(C)S(=O)(=O)c1ccc(/C(O)=C2/C(=O)C(=O)N(Cc3cccnc3)C2c2ccco2)cc1 (centres undefined)	u	u	u	-7.8	u	14.9%
Cc1nc(NC(=O)c2ccccc2)sc1-c1csc(NCCc2ccccc2)n1	u	u	39.8µM*	-10.3	x	-18.1%
O=C(O)Cn1ncc2c1-c1ccoc1CC2	56.2µM*	u	11.2µM*	-10.4	u	18.4%
COc1ccc(NC(=O)[C@@H]2[C@@H]3C(=O)N(C4CCCCC4)C(=O)[C@@H]3C3c4ccccc4C=CN32)cc1 (some centres undefined)	-29.7%	x	u	-18.2	-17.6%	15.6%
CC1CC(CC(=O)NNc2nc(-c3ccccc3)cs2)C(=O)O1 (centres undefined)	0.3%	-10.7%	3.4%	1.3	x	54.9%
Cc1cc(C)n(CCCNCC(O)c2ccccc2)n1 (centres undefined)	79.4µM*	u	22.4µM*	0.4	4.0%	u
Cc1ccc(OCC(O)CNC2CCCC2)c(C)c1 (centres undefined)	-18.3%	2.4%	x	0.6	5.3%	13.4%
O=C(c1cccs1)N(Cc1ccco1)c1ccc(O)cc1	1.5%[57.1 µM]	x	x	x	x	2.9%[57 µM]
Cn1c[n+](C)cc1/C=N/O	50.1µM*	89.1µM*	39.8µM*	-16.5	3.6%	8.1%
Cn1c(CNS(=O)(=O)c2ccc(F)cc2)n[nH]c1=S	11.2µM*	-2.0%	u	1.6	4.2%	33.6%
O=C(c1cccc([N+](=O)[O-])c1)c1ccc2[nH]c(=O)[nH]c2c1	-6.3%	-12.0%	79.4µM*	-16.4	x	23.9%
Cc1ccn2c(NCc3ccco3)c(-c3ccccc3)nc2c1	u	x	x	x	x	22.5%
O=C1CC(c2nc(-c3ccc(Cl)cc3)no2)CN1c1ccc2c(c1)OCCO2 (centres undefined)	-12.3%	-5.6%	7.5%[59 µM]	x	x	6.6%
CCn1c(C(=O)NCCc2ccc(S(N)(=O)=O)cc2)cc2sc(Cl)cc21	-15.6%	-1.0%	-8.1%[59 µM]	x	x	23.7%
CCc1ccc(NC(=O)c2sc3nc(C)c(Cl)c(C)c3c2NC(=O)c2ccccc2)cc1	-23.5%	-3.9%	-5.5%[59 µM]	x	x	24.2%
Oc1c(Br)cc(Br)cc1/C=N/c1nccs1	-22.7%	u	1.58µM*	-55.3*	-10.0%	19.6%
NS(=O)(=O)c1ccc(CCNCC(=O)NCc2ccccc2Cl)cc1	28.2µM*	50.1µM*	-6.3%	5.9	x	-36.4%
Cc1ccc(-c2cc(C(=O)NCCc3ccccc3)c3c(-c4ccc(C)cc4)[nH]nc3n2)cc1	12.0%	5.2%	-1.6%[59 µM]	x	x	22.1%
SMILES	JMJD2A Tudor	BAZ2B block	G9a block	PI5P4Ka inh	L3MBTL1 inh	HP1b chromo inh
CC(C)c1ccc(OCC(=O)Nc2cc(-c3ccccc3)no2)cc1	-13.9%	13.5%	29.0%[59 µM]	x	x	68.4%
COc1cc(NC(=O)c2ccc(-c3nc(COc4ccccc4)c(C)o3)cc2)cc(OC)c1	-16.2%	-23.5%	-29.2%[59 µM]	x	x	18.4%
COc1ccccc1N1CCN(C(=O)Cc2c(C(=O)O)[nH]c3ccc(Cl)cc23)CC1	-5.6%	-24.0%	-22.4%	8.2	5.4%	26.3%
O=Cc1s/c(=N\S(=O)(=O)c2ccccc2)n(CCCCl)c1Cl	-17.2%	-15.7%	44.7µM*	-0.2	6.4%	37.9%
CCc1ccc(NC(=S)NNC(=O)c2ccccc2OC(F)F)cc1	x	6.4%	12.6µM*	x	3.2%	x
CCOC(=O)c1c(S(=O)(=O)N2CCCC(C(=O)NCc3ccc(Cl)cc3)C2)c(C)n(C)c1C (centres undefined)	-10.7%	-1.8%	-1.8%[59 µM]	x	x	11.2%
Cc1ccc(/C=N/NC(=O)C2(O)c3ccccc3-c3ccccc32)o1	-7.7%	-31.0%	56.2µM*	-18.4	-8.3%	29.7%
c1ccc(C2CN3CCSC3=N2)cc1 (centres undefined)	-3.4%	-11.4%	8.6%	-0.2	3.9%	24.8%
Cc1cc(N)ccc1N=Nc1c(C)n(C)n(-c2ccccc2)c1=O	u	-8.6%	17.5%[59 µM]	0.2	-5.4%	5.0%
CCN(CC)C(=O)c1[nH]cnc1C(=O)NCC(=O)OCc1ccccc1	-17.1%	-2.8%	79.4µM*	6.7	-1.6%	54.2%
CN(C)CCN(C(=O)c1ccc(S(=O)(=O)N(C)C)cc1)c1nc2cc3c(cc2s1)OCCO3	-14.7%	x	56.2µM*	0.3	x	9.9%
CCN1CCN(c2ncc3c(n2)CCN(Cc2ccc(C)s2)C3)CC1	79.4µM*	u	u	x	x	-19.8%
CC1=C(C#N)C(c2cccnc2)C2=C(N1)c1ccccc1C2=O (centres undefined)	-9.0%	-35.0%	35.5µM*	1.2	-10.5%	12.5%
O=C(O)CN1C(=O)/C(=C\c2cc(Br)ccc2OCc2ccc(Cl)cc2Cl)SC1=S	20µM*	25.1µM*	40.0%[0.501 µM]	-6.3	x	u
O=C(NN1C(=O)/C(=C\c2cccnc2)SC1=S)c1ccco1	0.0%[57.1 µM]	x	u	-10.2	0.3%	9.4%
O=C(C1CC1)N1CCc2cc(Br)cc(S(=O)(=O)Nc3ccc(C(F)(F)F)cc3)c21	-15.4%	-17.1%	-0.4%[59 µM]	x	x	19.2%
C=CCn1c(SCC(C)=O)nc2scc(-c3ccc(C)o3)c2c1=O	u	6.3%	44.7µM*	0.1	10.8%	19.5%
COc1ccc(C)cc1NCc1ccc([N+](=O)[O-])cc1	50.1µM*	39.8µM*	-0.8%[0.501 µM]	7.1	-8.1%[2.29 µM]	u
CN(C)c1ccc(C(c2nnnn2C(C)(C)C)N2CCc3ccccc3C2)cc1 (centres undefined)	x	u	39.8µM*	x	-5.9%	x

Source: PubChem (National Center for Advancing Translational Sciences (NCATS))
